Assay results: PubChem BioAssay AID1159580 (chemical genetic matrix, 2015)
Among all 5,500 compounds or so, about 2,000 (36%) were called active. Another 18% or so got no clear call; they are omitted. Rule as the data show it: active = normalized growth mostly below about 0.91 (no sharp cut-off); inconclusive = no clear call, values can overlap the other calls; inactive = mostly above about 0.92. Some of the results follow.

Assay: chemical genetic growth profiling, strain panel (AID 1159580);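 also: tested at 20 µM; growth read once vehicle control cultures reached saturation at 30 °C; 1 = growth at the plate median or of vehicle wells; lower values mean less growth of the strain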
Conditions: S. cerevisiae deletion strains, growth OD

Measured: normalized growth

Cc1cccc(C(=O)O)c1O
inactive: locus YAL013W, strain DEP1, active compounds read low 1.01 | locus YBR021W, strain FUR4, active compounds read low 0.997 | locus YBR229C, strain ROT2, active compounds read low 1.02 | locus YCL029C, strain bik1, active compounds read low 1.02 | locus YDL035C, strain GPR1, active compounds read low 0.999 | locus YDL074C, strain BRE1, active compounds read low 1.02 | locus YDL101C, strain DUN1, active compounds read low 1.02 | locus YDL134C, strain PPH21, active compounds read low 1.01 | locus YDL185W, strain tfp1, active compounds read low 1.02 | locus YDL192W, strain arf1, active compounds read low 1.01 | locus YDR101C, strain arx1, active compounds read low 1.01 | locus YDR162C, strain NBP2, active compounds read low 1.02 | locus YDR318W, strain mcm21, active compounds read low 1.02 | locus YDR388W, active compounds read low 1.02 | locus YDR502C, strain sam2, active compounds read low 1.01 | locus YEL061C, strain CIN8, active compounds read low 1.01 | locus YER110C, active compounds read low 1.01 | locus YER155C, strain BEM2, active compounds read low 1 | locus YER167W, strain BCK2, active compounds read low 1.01 | locus YGL078C, strain dbp3, active compounds read low 1 | locus YGL086W, strain mad1, active compounds read low 1.01 | locus YGL248W, strain PDE1, active compounds read low 1.02 | locus YGR078C, strain PAC10, active compounds read low 1.01 | locus YGR135W, strain pre9, active compounds read low 1.02 | locus YGR252W, strain gcn5, active compounds read low 1 | locus YHR030C, strain SLT2, active compounds read low 1.02 | locus YHR079C, strain IRE1 (second series), active compounds read low 1.01 | locus YHR094C, strain hxt1, active compounds read low 1.01 | locus YHR129C, strain ARP1, active compounds read low 1.01 | locus YHR200W, strain rpn10, active compounds read low 1.02 | locus YIL066C, strain RNR3, active compounds read low 1.02 | locus YIL073C, strain SPO22, active compounds read low 1.02 | locus YIL125W, strain kgd1, active compounds read low 1.01 | locus YIR030C, strain dcg1, active compounds read low 1.02 | locus YJL095W, strain BCK1, active compounds read low 1.02 | locus YJL134W, strain LCB3, active compounds read low 1.01 | locus YJL168C, strain set2, active compounds read low 1 | locus YJL187C, strain SWE1 (second series), active compounds read low 1.02 | locus YJR043C, strain POL32, active compounds read low 1.01 | locus YKL009W, strain mrt4, active compounds read low 0.968 | locus YKL068W, active compounds read low 1 | locus YKL085W, strain MDH1 (second series), active compounds read low 1 | locus YKL085W, strain MDH1, active compounds read low 1 | locus YKR001C, strain vps1, active compounds read low 1.02 | locus YLR039C, strain RIC1, active compounds read low 0.993 | locus YLR058C, strain SHM2, active compounds read low 1.02 | locus YLR102C, strain apc9, active compounds read low 1.01 | locus YLR262C, strain YPT6, active compounds read low 1.04 | locus YLR268W, strain sec22, active compounds read low 1.03 | locus YLR330W, strain CHS5, active compounds read low 1.01 | locus YLR342W, strain FKS1 (second series), active compounds read low 0.995 | locus YLR371W, strain rom2, active compounds read low 1.02 | locus YLR418C, strain cdc73, active compounds read low 1.05 | locus YML016C, strain PPZ1, active compounds read low 1.01 | locus YML032C, strain rad52, active compounds read low 1.02 | locus YML124C, strain tub3, active compounds read low 1.02 | locus YMR078C, strain ctf18, active compounds read low 1.02 | locus YMR223W, strain ubp8, active compounds read low 1.02 | locus YMR307W, strain GAS1, active compounds read low 0.975 | locus YNL067W, strain RPL9B, active compounds read low 1.02 | locus YNL153C, strain GIM3, active compounds read low 1.01 | locus YNL233W, strain BNI4, active compounds read low 1.02 | locus YNL250W, strain rad50, active compounds read low 1.02 | locus YNL271C, strain bni1, active compounds read low 1 | locus YNL298W, strain CLA4, active compounds read low 0.996 | locus YNL307C, strain MCK1, active compounds read low 1.02 | locus YNL322C, strain KRE1, active compounds read low 1.01 | locus YNR052C, strain pop2, active compounds read low 1.03 | locus YOL012C, strain htz1 0.786 | locus YOL147C, strain pex11, active compounds read low 1.01 | locus YOR061W, strain CKA2, active compounds read low 1.01 | locus YOR069W, strain VPS5, active compounds read low 1.02 | locus YOR136W, strain idh2, active compounds read low 1.01 | locus YOR144C, strain elg1, active compounds read low 1.01 | locus YOR184W, strain ser1, active compounds read low 1.02 | locus YOR316C, strain cot1, active compounds read low 1.02 | locus YPL055C, strain LGE1, active compounds read low 1.01 | locus YPL241C, strain CIN2, active compounds read low 1.01 | locus YPR119W, strain clb2, active compounds read low 1.01 | locus YPR141C, strain kar3, active compounds read low 1.01 | locus YPR163C, strain tif3, active compounds read low 1.02 | locus YPR167C, strain met16, active compounds read low 1.01 | strain wtn01, active compounds read low 1
